Here are results for nine compounds from PubChem BioAssay AID2284384 (EPA ToxCast).

Records with an inconclusive call do not appear. Active and inactive are the calls of the source. Rule for the calls: active = hit-call score of the fitted dose curve at least 0.9, where 1 is the maximum; inconclusive = response in the unintended direction; inactive = score below 0.9.

Chain of human Peroxisome Proliferator-activated Receptor alpha (PPARa), PPARA (gene 5465) (Q07869 whole entry, looked up): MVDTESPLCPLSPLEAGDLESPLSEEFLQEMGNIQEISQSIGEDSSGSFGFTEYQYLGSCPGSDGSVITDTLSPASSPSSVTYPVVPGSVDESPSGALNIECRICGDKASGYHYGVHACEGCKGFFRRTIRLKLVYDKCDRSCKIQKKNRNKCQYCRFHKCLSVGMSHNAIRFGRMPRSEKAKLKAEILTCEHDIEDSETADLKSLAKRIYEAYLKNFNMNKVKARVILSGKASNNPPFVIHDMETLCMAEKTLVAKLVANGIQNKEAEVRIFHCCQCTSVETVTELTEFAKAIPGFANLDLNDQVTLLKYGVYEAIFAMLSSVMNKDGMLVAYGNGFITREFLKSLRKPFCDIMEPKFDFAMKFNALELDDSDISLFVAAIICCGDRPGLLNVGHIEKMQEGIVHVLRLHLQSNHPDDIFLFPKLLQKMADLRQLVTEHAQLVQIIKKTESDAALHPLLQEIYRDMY

The target in this experiment is human Peroxisome Proliferator-activated Receptor alpha (PPARa), PPARA (gene 5465) (UniProt Q07869). The experiment can be described thus: ERF_US_NR_hPPARA: Eurofins (ERF) Nuclear Receptor (NR) Cell Based Protein-Protein Interaction LeadHunter Assay for human Peroxisome Proliferator-activated Receptor alpha (PPARa) Agonism. The procedure:
ERF_US_NR_hPPARA is a cell-based, single-readout assay that uses extracted gene-proteins […]. Measurements were taken 5 hours after chemical dosing in a 384-well plate. See PPARalpha Human NHR Cell Based Agonist Protein-Protein Interaction Assay, DiscoverX.ERF_US_NR_hPPARA is an assay component calculated from theERF_US_NR_hPPARA assay. It is designed to measure radioligand binding using a type of binding reporter as detected by scintillation counting with radiometry technology.Data from the assay component ERF_US_NR_hPPARA was analyzed at the assay endpoint, ERF_US_NR_hPPARA, in the positive analysis fitting direction relative to DMSO as the negative control and baseline of activity. Using a type of binding reporter, gain-of-signal activity can be used to understand changes in binding as they relate to gene PPARA. To generalize the intended target to other relatable targets, this assay endpoint is annotated to the nuclear receptor intended target family, where the subfamily is non-steroidal.
Cells were seeded in a total volume of 20 uL into white walled, 384-well microplates and incubated at 37C overnight prior to testing.Briefly, intermediate dilution of sample stocks was performed to generate 5X sample in assay buffer. 5 uL of 5X sample was added to cells and incubated at 37C for 300 minutes. Final assay vehicle concentration was 1%. The results are expressed as a percent efficacy of the control ligand.
For the compound `O=C(O)C(F)(F)OC(F)(F)C(F)(F)OC(F)(F)F`, the call was inactive.
Still for that read-out and setting: in the case of `O=C(O)C(F)(F)C(F)(F)C(F)(F)C(F)(F)C(F)(F)C(F)(F)C(F)F` it was “inactive”.
Still for that read-out and setting: the value for `O=C(O)C(F)(F)C(F)(F)C(F)(F)C(F)(F)C(F)(F)C(F)(F)C(F)(F)F` was “inactive”.
Consider `O=C(CC(=O)C(F)(F)C(F)(F)C(F)(F)F)c1cccs1`, for which the concentration at half-maximal activity (AC50) was 12.6 µM (active).
As to `O=S(=O)(O)C(F)(F)C(F)(F)C(F)(F)C(F)(F)C(F)(F)C(F)(F)C(F)(F)C(F)(F)F`, the call was inactive.
Same read-out and setting: the value for `O=S(=O)(O)C(F)(F)C(F)(F)C(F)(F)C(F)(F)C(F)(F)C(F)(F)F` was “inactive”; that for `CN(CCOc1ccc(CC2SC(=O)NC2=O)cc1)c1ccccn1` (centres undefined) was “inactive”; that for `O=C(O)C(F)(F)C(F)(F)C(F)(F)C(F)(F)C(F)(F)C(F)(F)C(F)(F)C(F)(F)Cl` was “inactive”.
As for `CC(C)(Oc1ccc(C(=O)c2ccc(Cl)cc2)cc1)C(=O)O`, the AC50 is 50 µM (active).

A word on the AC50: it is the concentration giving half of the maximal activity seen.
